Data taken from PubChem BioAssay (NCI).
The panel holds about 83,000 compounds, 20% with a hit somewhere; the sample as a whole holds those more often.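 Plates (96-well) were seeded with cells, treated with compound at one concentration, and incubated for 48 hours before percent growth was determined.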 Values without a mark were called inactive. The source made the active and inactive calls. The calls were made as follows: active = growth percent below 10; inactive = the rest.

What was measured:
Assay in all cases: NCI-60 one-dose screen, 48 h (100 = growth as untreated, 0 = no growth, -100 = all killed)
Conditions in all cases: 10 µM unless noted
NCI-H23 lung = test system: NCI-H23 lung
NCI-H322M lung = test system: NCI-H322M lung
HOP-62 NSCLC = test system: HOP-62 NSCLC
NCI-H460 lung = test system: NCI-H460 lung
NCI-H522 lung = test system: NCI-H522 lung
A549/ATCC NSCLC = test system: A549/ATCC NSCLC
786-0 renal = test system: 786-0 renal
COLO 205 colon = test system: COLO 205 colon
DU-145 prostate = test system: DU-145 prostate
K-562 leukemia = test system: K-562 leukemia
MALME-3M melanoma = test system: MALME-3M melanoma
MDA-MB-231 breast = test system: MDA-MB-231 breast
RXF 393 renal = test system: RXF 393 renal
SF-268 CNS = test system: SF-268 CNS
SF-295 CNS = test system: SF-295 CNS
SF-539 CNS = test system: SF-539 CNS
UACC-257 melanoma = test system: UACC-257 melanoma
M14 melanoma = test system: M14 melanoma

| Structure (SMILES) | growth (NCI-H23 lung) | growth (NCI-H322M lung) | growth (HOP-62 NSCLC) | growth (NCI-H460 lung) | growth (NCI-H522 lung) | growth (A549/ATCC NSCLC) | growth (786-0 renal) | growth (COLO 205 colon) | growth (DU-145 prostate) | growth (K-562 leukemia) | growth (MALME-3M melanoma) | growth (MDA-MB-231 breast) | growth (RXF 393 renal) | growth (SF-268 CNS) | growth (SF-295 CNS) | growth (SF-539 CNS) | growth (UACC-257 melanoma) | growth (M14 melanoma) |
| --- | --- | --- | --- | --- | --- | --- | --- | --- | --- | --- | --- | --- | --- | --- | --- | --- | --- | --- |
| C[C@H](NC(=O)c1snnc1C1CC1)c1c(F)cccc1Cl | 97.3% | 123% | 107% | 110% | 94.2% | 101% | 112% | 219% | 127% | 115% | 119% | 105% | -22.6% (active) | 114% | 96.8% | 96.6% | 115% | 116% |
| COc1cc(/C=N/NC(=O)Cn2c(-c3ccc(C)o3)nc3ccccc32)ccc1OCc1ccccc1 | 91.1% | 85.7% | 89.8% | 91.5% | 73.6% | 72.9% | 99% | 102% | 105% | 65.5% | 115% | 78.7% | 85.6% | 76.1% | 91.7% | 103% | 89.5% | 85.2% |
| Cc1cc(-c2ccc(N=Nc3c(S(=O)(=O)O)cc4cc(S(=O)(=O)O)cc(O)c4c3O)c(C)c2)ccc1N=Nc1c(S(=O)(=O)O)cc2cc(S(=O)(=O)O)cc(O)c2c1O | 101% | 80.7% | 82.7% | 130% | 99.3% | 101% | 113% | 92% | 112% | 125% | 100% | 107% | 80.1% | 104% | 94.1% | 101% | 102% | 103% |
| NC(=O)c1ccc[n+](Cc2ccccc2)c1 | 96.1% | 104% | 127% | 108% | 99.3% | 94.3% | 109% | 112% | 101% | 113% | 75.4% | 105% | 97.6% | 107% | 109% | 96.7% | 95.3% | 96.3% |
| COC(=O)C(Br)(C(=O)OC)C(Br)C(Br)C(Br)c1ccccc1 (stereo not given) | 94.1% | 102% | 120% | 100% | -84.5% (active) | 97.9% | 86% | 30.1% | 89.3% | 19.9% | 47.5% | 89% | -20.8% (active) | 101% | 114% | 26.6% | 56.4% | 44.2% |
| CC1OC(n2c3ccccc3c3c4c(c5c6ccccc6[nH]c5c32)C(=O)N(CCN2CCOCC2)C4=O)CC(O)C1O (stereo not given) | 16.3% | 59.1% | -5.89% (active) | 3.35% (active) | 10.6% | 12.2% | 6.66% (active) | 20% | 18.1% | 18.4% | 49.1% | 74.5% | 33.4% | 29.8% | 6.46% (active) | 8.58% (active) | 31.8% | 6.29% (active) |
| CS(=O)(=O)c1ccc(C(=O)N/N=C/c2ccccc2Cl)cc1 | 94.8% | 99.2% | 87.3% | 101% | 96.4% | 78.4% | 97.2% | 90.9% | 98.8% | 67.5% | 100% | 93.6% | 117% | 100% | 103% | 101% | 64.5% | 91.9% |
| COc1cccc(-c2cc(-c3cccs3)c(C#N)c(=O)[nH]2)c1 | 98.9% | 108% | 108% | 102% | 98.8% | 102% | 94.1% | 111% | 108% | 102% | 110% | 106% | 117% | 104% | 102% | 101% | 115% | 105% |
| CC(=O)N1N=C(C2C(=O)N(C)C(=O)N(C)C2=O)CC1c1ccccc1C(=O)O (stereo not given) | 98.3% | 97.1% | 97.2% | 104% | 83.3% | 98.4% | 98.2% | 108% | 103% | 87.5% | 104% | 104% | 104% | 96.7% | 112% | 104% | 95.7% | 96.7% |
| COc1ccc(/C(C)=N/NC(=O)c2ccc(S(C)(=O)=O)cc2)cc1OC | 104% | 96.5% | 85.5% | 108% | 104% | 96.5% | 94.2% | 95.3% | 95.7% | 69.5% | 98.1% | 103% | 114% | 102% | 98.3% | 99.1% | 96.3% | 97.4% |
| O=C(NCCN1CCCCC1)n1cc(-c2ccncc2)c(-c2ccc(Cl)c(O)c2)n1 | 83.4% | 119% | 79% | – | 84.9% | 98.4% | 85.9% | 87% | 105% | 89.5% | -1.57% (active) | 74.5% | 68% | 89.8% | 120% | 91.3% | 58.9% | 27.5% |
| O=C(/C=C/c1ccc(F)cc1)N1CCN(C(=O)/C=C/c2ccc(C(F)(F)F)cc2)CC1 | 106% | 106% | 109% | 116% | 92% | 96.9% | 107% | 126% | 109% | 104% | 98.6% | 96.8% | 120% | 114% | 119% | 123% | 97.3% | 97.4% |
| CN(C)c1nc(-c2ccco2)n2nc(-c3ccc(Cl)cc3)cc2n1 | 77.5% | 69.8% | 38% | 27.7% | 71.5% | 49.6% | 43.4% | 67.6% | 77% | 67.4% | 98.6% | 54.3% | 51% | 66.6% | 56% | 63.4% | 98.7% | 87% |
| O=C(NCCN1CCCC1)n1cc(-c2ccncc2)c(-c2cc(O)cc(Cl)c2)n1 | 102% | 115% | 92.3% | 99.2% | 98.6% | 101% | 79.2% | 76.4% | 104% | 82% | 9.44% (active) | 80.8% | 75.5% | 92.6% | 125% | 77.9% | 43.4% | 25.4% |
| CN1C(=O)C(C(=O)/C=C/c2ccccc2C(=O)O)C(=O)N(C)C1=O | 95.1% | 99.1% | 91.3% | 104% | 90.5% | 97.4% | 94.7% | 114% | 111% | 90.1% | 103% | 109% | 118% | 100% | 98.4% | 104% | 93.3% | 99% |
| COc1ccc(NC(=O)c2sc3c(=O)[nH]c(C(F)(F)F)nc3c2C)cc1 | 93.4% | 107% | 107% | 115% | 79.5% | 95.2% | 103% | 114% | 118% | 102% | 102% | 112% | 117% | 108% | 111% | 114% | 105% | 116% |
| NC(N)=N/N=C/c1ccc(Cl)cc1 | 99.7% | 105% | 75% | 53.6% | 79.9% | 92.1% | 97.1% | 77.6% | 73.8% | 14% | 88.3% | 97.5% | 89.3% | 68.5% | 81.9% | 99.1% | 80.7% | 66.2% |
